Drawing on the supplement of paper PMC12669797, this text covers cell viability for 22 molecules.

Several values for one entry are separate records, joined by “and”; a condition that tells them apart may be missing. Identical values can stand only once. ± gives the standard deviation of the averaged measurements.

The first experiment relates to ES2. As to the kind of experiment: cell viability relative to DMSO control (MTS) (fraction of DMSO control); higher = more viable cells / less growth inhibition. The conditions noted are these: 10 µM; 48 h. The gist of the method: (§1)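 Viability values are fractions of the vehicle-treated control. They come from an MTS assay run per the manufacturer's instructions on TOV-21G and ES2 clear cell carcinoma cells, seeded at 5000 cells per well in 96-well plates. Each compound of a 367-member […] library was added at 10 µM final after 24 h of growth, and the readout was taken after a further 48 h.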
In turn, `CC[C@H]1/C=C/C=C/C[C@@H](C)[C@H](O)[C@@](C)(O)C(=O)[C@@H](C)[C@H](O)[C@@H](C)C(=O)[C@@H](C)[C@H](O)[C@@H](C)/C=C/C(=O)O[C@@H]2[C@H](C)[C@H](CC1)O[C@]1(CC[C@H](C)[C@H](C[C@@H](C)O)O1)[C@H]2C` [Oligomycin] returned a cell viability of 0.67.
In turn, `CN1C(=O)[C@]2(Cc3cn([C@]45C[C@@]67SS[C@@](CO)(C(=O)N6[C@H]4Nc4ccccc45)N(C)C7=O)c4ccccc34)SS[C@@]1(CO)C(=O)N2C` [Chetomin] gave a cell viability of 0.32.
The molecule `Cc1sc2c(c1C)C(c1ccc(Cl)cc1)=N[C@@H](CC(=O)OC(C)(C)C)c1nnc(C)n1-2` registered a cell viability of 0.502.
The molecule `N.N.[Cl][Pt][Cl]` [Cisplatin] gave a cell viability of 0.794.
With `C[C@H]1O[C@@H](n2cnc3c(N)ncnc32)C[C@@H]1O` [2',5'-dideoxyadenosine], the cell viability worked out at 0.972.
`C[C@@H]1O[C@@H](O[C@H]2C[C@@H](O)[C@]3(CO)[C@H]4[C@H](O)C[C@]5(C)[C@@H](C6=CC(=O)OC6)CC[C@]5(O)[C@@H]4CC[C@]3(O)C2)[C@H](O)[C@H](O)[C@H]1O` [Ouabain] gave a cell viability of 0.439.
As to `CC(=O)N[C@H]1[C@@H](O[C@@H]2O[C@H](CC(O)[C@H]3O[C@@H](n4ccc(=O)[nH]c4=O)[C@H](O)[C@@H]3O)[C@H](O)[C@H](O)[C@H]2NC(=O)/C=C/CC(C)C)O[C@H](CO)[C@@H](N)[C@@H]1O` (some centres undefined) [Tunicamycin], the cell viability came out at 1.19.
Molecule `COc1ccc2c3c([nH]c2c1)[C@H](C=C(C)C)N1C(=O)[C@@H]2CCCN2C(=O)[C@@H]1C3` [Fumitremorgin C] yielded a cell viability of 0.945.
For `COC(=O)C1(OC)CC2OC1(C)n1c3ccccc3c3c4c(c5c6ccccc6n2c5c31)C(=O)N(C)C4` (centres undefined), the cell viability is 1 and 1.11.
On the same count and under the same terms, for `CC(C)(C)c1cc(C=C(C#N)C#N)cc(Br)c1O` the value was 0.94 ± 0.18.
Molecule `N[C@@H]1C[C@H]1c1cc(F)cc(F)c1OCc1ccccc1` [S2101 (LSD1 inhibitor II)] registered a cell viability of 0.792.
With `CC1=C2C(=O)[C@H]3[C@@H](CC=C4C[C@@H](O)CC[C@@]43C)[C@@H]2CC[C@]12O[C@@H]1C[C@H](C)CN[C@H]1[C@H]2C` [Jervine], the cell viability is 1.04.
Regarding `CN1C(=O)CN=C(c2ccc(Cl)cc2)c2cc(Cl)ccc21`, the cell viability was 1.1.
On to `CC(C)(O)/C=C/C(=O)[C@](C)(O)[C@H]1[C@H](O)C[C@@]2(C)[C@@H]3CC=C4[C@@H](C=C(O)C(=O)C4(C)C)[C@]3(C)C(=O)C[C@]12C` [Cucurbitacin I], for which the cell viability is 0.393.
`O[C@H]1[C@H]2[C@H](O)CCCN2C[C@H]1O` [Swainsonine] showed a cell viability of 0.98.
Molecule `C=C1[C@@H](C)[C@H]2[C@H](Cc3ccccc3)NC(=O)[C@]23[C@H](OC(C)=O)/C=C/[C@@](C)(O)C(=O)[C@@H](C)C/C=C/[C@H]3[C@@H]1O` [Cytochalasin D] displayed a cell viability of 0.498.
On the same count and under the same terms, the same measure for `CNc1ccc2oc(C[C@H]3O[C@@]4(CC[C@H]3C)O[C@H]([C@H](C)C(=O)c3ccc[nH]3)[C@H](C)C[C@H]4C)nc2c1C(=O)O`: 0.425; for `CC[C@@]1([C@@H]2O[C@@H]([C@H]3O[C@@](O)(CO)[C@H](C)C[C@@H]3C)C[C@@H]2C)CC[C@H]([C@]2(C)CC[C@]3(C[C@H](O)[C@@H](C)[C@@H]([C@@H](C)[C@@H](OC)[C@H](C)C(=O)O)O3)O2)O1` [Monensin]: 0.419; for `O=C1C2CCN(CC2)C1(CO)CO`: 1.01.
Same read-out and setting: the same measure for `C[C@@]12C(=O)OC(=O)[C@]1(C)[C@H]1CC[C@@H]2O1` [Cantharidin]: 0.495; for `C#CCN(C)C(C)Cc1ccccc1` (centres undefined) [Deprenyl]: 1.12.
For `C[C@H](CCC(=O)O)C[C@H](C)C[C@H](C)C(=O)/C=C(\O)[C@H](C)C[C@H](C)C/C=C/[C@@H](C)[C@@H](O)[C@@H](C)[C@@H](O)C[C@@H]1CC[C@@](C)([C@H]2CC[C@@](C)([C@@H](C)O)O2)O1` [Ionomycin], the cell viability came out at 0.54.

The next experiment relates to TOV-21G. The description is as above. The following applies: 10 µM; 48 h. The gist of the method: as §1
In turn, `CC[C@H]1/C=C/C=C/C[C@@H](C)[C@H](O)[C@@](C)(O)C(=O)[C@@H](C)[C@H](O)[C@@H](C)C(=O)[C@@H](C)[C@H](O)[C@@H](C)/C=C/C(=O)O[C@@H]2[C@H](C)[C@H](CC1)O[C@]1(CC[C@H](C)[C@H](C[C@@H](C)O)O1)[C@H]2C` [Oligomycin] had a cell viability of 0.535.
Same read-out and setting: the same measure for `CN1C(=O)[C@]2(Cc3cn([C@]45C[C@@]67SS[C@@](CO)(C(=O)N6[C@H]4Nc4ccccc45)N(C)C7=O)c4ccccc34)SS[C@@]1(CO)C(=O)N2C` [Chetomin]: 0.254; for `Cc1sc2c(c1C)C(c1ccc(Cl)cc1)=N[C@@H](CC(=O)OC(C)(C)C)c1nnc(C)n1-2`: 0.305.
Still for that read-out and setting: the same measure for `N.N.[Cl][Pt][Cl]` [Cisplatin]: 1.09; for `C[C@H]1O[C@@H](n2cnc3c(N)ncnc32)C[C@@H]1O` [2',5'-dideoxyadenosine]: 1.05.
In turn, `C[C@@H]1O[C@@H](O[C@H]2C[C@@H](O)[C@]3(CO)[C@H]4[C@H](O)C[C@]5(C)[C@@H](C6=CC(=O)OC6)CC[C@]5(O)[C@@H]4CC[C@]3(O)C2)[C@H](O)[C@H](O)[C@H]1O` [Ouabain] yielded a cell viability of 0.279.
`CC(=O)N[C@H]1[C@@H](O[C@@H]2O[C@H](CC(O)[C@H]3O[C@@H](n4ccc(=O)[nH]c4=O)[C@H](O)[C@@H]3O)[C@H](O)[C@H](O)[C@H]2NC(=O)/C=C/CC(C)C)O[C@H](CO)[C@@H](N)[C@@H]1O` (some centres undefined) [Tunicamycin]: the cell viability is 1.03.
The molecule `COc1ccc2c3c([nH]c2c1)[C@H](C=C(C)C)N1C(=O)[C@@H]2CCCN2C(=O)[C@@H]1C3` [Fumitremorgin C] gave a cell viability of 0.838.
Consider `COC(=O)C1(OC)CC2OC1(C)n1c3ccccc3c3c4c(c5c6ccccc6n2c5c31)C(=O)N(C)C4` (centres undefined), for which the cell viability is 0.914 and 1.01.
The same measure, in the same setting: the same measure for `CC(C)(C)c1cc(C=C(C#N)C#N)cc(Br)c1O`: 1.09 ± 0.034; for `N[C@@H]1C[C@H]1c1cc(F)cc(F)c1OCc1ccccc1` [S2101 (LSD1 inhibitor II)]: 1.04.
Same read-out and setting: the same measure for `CC1=C2C(=O)[C@H]3[C@@H](CC=C4C[C@@H](O)CC[C@@]43C)[C@@H]2CC[C@]12O[C@@H]1C[C@H](C)CN[C@H]1[C@H]2C` [Jervine]: 1.64; for `CN1C(=O)CN=C(c2ccc(Cl)cc2)c2cc(Cl)ccc21`: 0.825; for `CC(C)(O)/C=C/C(=O)[C@](C)(O)[C@H]1[C@H](O)C[C@@]2(C)[C@@H]3CC=C4[C@@H](C=C(O)C(=O)C4(C)C)[C@]3(C)C(=O)C[C@]12C` [Cucurbitacin I]: 0.328.
`O[C@H]1[C@H]2[C@H](O)CCCN2C[C@H]1O` [Swainsonine] gave a cell viability of 0.689.
`C=C1[C@@H](C)[C@H]2[C@H](Cc3ccccc3)NC(=O)[C@]23[C@H](OC(C)=O)/C=C/[C@@](C)(O)C(=O)[C@@H](C)C/C=C/[C@H]3[C@@H]1O` [Cytochalasin D] showed a cell viability of 0.472.
In the case of `CNc1ccc2oc(C[C@H]3O[C@@]4(CC[C@H]3C)O[C@H]([C@H](C)C(=O)c3ccc[nH]3)[C@H](C)C[C@H]4C)nc2c1C(=O)O`, the cell viability is 0.284.
For the molecule `CC[C@@]1([C@@H]2O[C@@H]([C@H]3O[C@@](O)(CO)[C@H](C)C[C@@H]3C)C[C@@H]2C)CC[C@H]([C@]2(C)CC[C@]3(C[C@H](O)[C@@H](C)[C@@H]([C@@H](C)[C@@H](OC)[C@H](C)C(=O)O)O3)O2)O1` [Monensin], the cell viability worked out at 0.368.
Molecule `O=C1C2CCN(CC2)C1(CO)CO` returned a cell viability of 1.1.
Turning to `C[C@@]12C(=O)OC(=O)[C@]1(C)[C@H]1CC[C@@H]2O1` [Cantharidin], the cell viability amounted to 0.403.
Molecule `C#CCN(C)C(C)Cc1ccccc1` (centres undefined) [Deprenyl] came in with a cell viability of 1.01.
`C[C@H](CCC(=O)O)C[C@H](C)C[C@H](C)C(=O)/C=C(\O)[C@H](C)C[C@H](C)C/C=C/[C@@H](C)[C@@H](O)[C@@H](C)[C@@H](O)C[C@@H]1CC[C@@](C)([C@H]2CC[C@@](C)([C@@H](C)O)O2)O1` [Ionomycin] came in with a cell viability of 0.501.
